Experimental data published in PubChem BioAssay (NCI).
About 83,000 compounds went through this panel and 20% of them were active in at least one assay; those are over-represented in the sample as a whole.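 How to read the values: 0–100, growth inhibition (40 = 60% inhibited); 0, no net growth; -100 to 0, cell death (-40 = 40% of starting cells died; -100 = all dead).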 A number with no mark means an inactive call. Active and inactive are the calls of the source. Rule for the calls: active = growth percent below 10; inactive = the rest.

How the values were obtained:
Test in all cases: NCI-60 one-dose screen, 48 h (100 = growth as untreated, 0 = no growth, -100 = all killed)
Conditions in all cases: 10 µM
T-47D breast = tested on: T-47D breast
BT-549 breast = tested on: BT-549 breast
MDA-MB-435 melanoma = tested on: MDA-MB-435 melanoma
SW-620 colon = tested on: SW-620 colon
MCF7 breast = tested on: MCF7 breast
HCT-116 colon = tested on: HCT-116 colon
KM12 colon = tested on: KM12 colon
HCC-2998 colon = tested on: HCC-2998 colon

Row | Structure (SMILES) | growth (T-47D breast) | growth (BT-549 breast) | growth (MDA-MB-435 melanoma) | growth (SW-620 colon) | growth (MCF7 breast) | growth (HCT-116 colon) | growth (KM12 colon) | growth (HCC-2998 colon)
1 | COc1ccc2c(c1)/C(=C/c1cc(OC)c(OC)c(OC)c1)C(=O)N2C | -11.1% (active) | 57.1% | -50.3% (active) | 1.64% (active) | 4.54% (active) | 19.3% | -20.8% (active) | 
2 | Nc1nsc(C(=O)c2ccc(O)cc2)n1 | 94.2% | 102% | 104% | 108% | 99.3% | 94.8% | 100% | 98.7%
3 | CC(C)OCc1cc(CN2CCN(c3cccc(Cl)c3)CC2)c(O)c2ncccc12 | 3.25% (active) | -46% (active) | -28.5% (active) | -3.23% (active) | 4.89% (active) | -55.5% (active) | -23% (active) | -21.6% (active)
4 | Cc1cccc2c1O/C(=C\c1ncc([N+](=O)[O-])n1C)C2=O | 89.7% | -53.7% (active) | -54.1% (active) | -11.6% (active) | 2.72% (active) | -66.6% (active) | -50.6% (active) | -73.1% (active)
5 | Cn1c(N)c(N=Cc2ccccc2)c(=O)n(C)c1=O | 108% | 102% | 114% | 107% | 103% | 92.8% | 115% | 104%
6 | CCOC(=O)c1c(O)c2cc(-c3ccccc3)nc(OCC)c2c(=O)n1C | 94.7% | 133% | 90.1% | 104% | 93.8% | 87.7% | 104% | 
7 | COc1ccc(COC(=O)CC(C)C)cc1 | 96.7% | 100% | 107% | 105% | 99.7% | 96.3% | 98% | 103%
8 | COC(=O)c1cnc2c(c1)Oc1ccccc1-c1ccnn1-2 | 84.4% | 102% | 99.5% | 99.4% | 96.3% | 92.1% | 109% | 99.7%
9 | COc1cc(C2C(C#N)=C(c3c[nH]c4ccccc34)Nc3nc(N)[nH]c(=O)c32)cc(OC)c1OC (centres undefined) | 36.2% | 51.6% | 38.1% | 86.9% | 42.2% | 74% | 94.1% | 93.1%
10 | FC(F)(F)c1ccc(-c2cnc(Cl)nc2NCc2cc(C(F)(F)F)cc(C(F)(F)F)c2)cc1 | 10.5% | 26.2% | 14.3% | 17.5% | 4.38% (active) | 4.49% (active) | 13.1% | 
11 | COc1cc(-c2n/c(=C\c3c(O)[nH]c4ccccc34)cc3c2=Nc2ccccc2-3)cc(OC)c1OC | 51.7% | 6.59% (active) | -7.06% (active) | 33.4% | 3.28% (active) | 3.38% (active) | 5.99% (active) | -20.4% (active)
12 | CC1(C)CC(=O)c2c(nc3ccc(Cl)cc3c2-c2ccccc2)C1 | 85.7% | 85.8% | 84.5% | 159% | 86.3% | 91% | 94% | 
13 | COc1ccc2nc(/C=C/c3ccc(N(C)C)cc3)sc2c1 | 300% | 104% | 90.3% | 93.6% | 96.6% | 105% | 104% | 
14 | O=C(Nc1ccc(OS(=O)(=O)Cc2ccccc2)cc1)C12CC3CC(CC(C3)C1)C2 | 51.3% | 71.2% | 97.9% | 25.3% | 80.7% | 63.9% | 42.4% | 49.1%
15 | COc1ccc(C2=NNC(c3sc(Cl)nc3Cl)C2)cc1 (centres undefined) | 27.9% | 53.3% | 80% | 29.1% | 40.8% | 28% | 79.5% | 72.1%
16 | CC(=O)OC1Oc2ccccc2-c2oc(=O)c(-c3cc(=O)oc4cc(O)ccc34)cc21 (centres undefined) | -17.5% (active) | 61.4% | 86.8% | 92.2% | 85.5% | 87.3% | 89.2% | 
17 | COc1cccc(C2(C)Nc3ccccc3-c3nc4ccccc4n32)c1 (centres undefined) | 98.5% | 108% | 104% | 108% | 103% | 106% | 108% | 106%
18 | Nc1c(C(=O)NC2CCCCC2)sc2nc3c(cc12)C(=O)CCC3 | 94.2% | 95.4% | 54.7% | 98.8% | 83.2% | 102% | 91.8% | 121%

Row | Structure (SMILES) | growth (T-47D breast) | growth (BT-549 breast) | growth (MDA-MB-435 melanoma) | growth (SW-620 colon) | growth (MCF7 breast) | growth (HCT-116 colon) | growth (KM12 colon) | growth (HCC-2998 colon)
19 | COc1cc(N=C2C(=O)N(Cc3ccccc3)c3ccccc32)cc(OC)c1OC | 83.9% | 106% | 98.5% | 103% | 93.8% | 99.8% | 96.1% | 
20 | COc1ccc(S(=O)(=O)Nc2ccc(OCc3nnc(-c4ccc(Cl)cc4)o3)c(F)c2)cc1 | 9.53% (active) | 55% | 64% | 84.5% | 42.8% | 54.6% | 56.3% | 74.2%
21 | Cc1cc(C)c2c(Nc3ncnc4c3sc3nc(C)cc(C)c34)n[nH]c2n1 | 89.8% | 101% | 98.7% | 101% | 103% | 103% | 111% | 113%
22 | Cc1ccccc1C1=N[C@@H](Cc2ccccc2)C(=O)c2c(nc3ccccn23)N1 | 104% | 96.9% | 98.8% | 103% | 84.9% | 86.9% | 108% | 99.9%
23 | O=C(O)CCCN1C(=O)NC2(C1=O)c1ccccc1-c1ccccc12 | 89.4% | 96.7% | 103% | 104% | 97.3% |  | 102% | 101%
24 | NC(=O)c1ccc(Br)o1 | 92.9% | 103% | 112% | 113% | 95.5% |  | 102% | 91.1%
25 | Cc1ccc2oc(=O)cc(/C(=C3/C=CC=N3)c3ccc[nH]3)c2c1 | -1.91% (active) | -11.4% (active) | -24.8% (active) | 20.9% | 7.32% (active) |  | -17.6% (active) | -17% (active)
26 | COc1ccc(-c2csc(-c3cc(Cl)cc(Cl)c3Cl)n2)cc1 | 50.6% | 102% | 80.7% | 46.4% | 56.2% | 108% | 86.9% | 
27 | O=C(COc1ccc(Cl)cc1Cl)Oc1coc(CSc2nc3ccccc3s2)cc1=O | 101% | 108% | 114% | 20.7% | 102% | 105% | 110% | 
28 | NC(=O)C12C(=O)NC(=O)C1(C(=O)O)C21CCCC1 (centres undefined) | 114% | 104% | 100% | 104% | 96.3% |  | 113% | 114%
29 | O=C(O)CN1C(=O)C=CC1=O | 101% | 114% | 106% | 107% | 102% |  | 102% | 107%
30 | C#Cc1ccc(-n2c(/C=C/c3cc(OC)c(OC)c(OC)c3)nc3ncccc3c2=O)cc1 | 58.9% | 59.7% | -9.47% (active) | 49.1% | 25% |  |  | 91%
31 | CC(C)(C)c1ccc(OCCCCCCN2CCNCC2)cc1 | 34.8% | 58.7% | 68.3% | 45.9% | 17.5% |  | 51.1% | -47.1% (active)
32 | C(=C\c1nc2ccccc2s1)/c1ccc(N2CCOCC2)s1 | 1.72% (active) | 89.5% | 64.9% | 101% | 80.2% | 55.4% | 48.6% | 
33 | CC(=O)n1nc(C(=O)OC(C)(C)C)c2cc(F)c(F)cc21 | 104% | 119% | 95.9% | 94.1% | 99.2% |  | 90% | 102%
34 | CC(=O)c1ccc(NCn2nc(-c3ccc(Cl)cc3)oc2=S)cc1 | 80% | 99.1% | 105% | 104% | 95.7% |  | 93.1% | 99.7%
35 | O=C(C=P(c1ccccc1)(c1ccccc1)c1ccccc1)c1ccc(Br)cc1 | 87.9% | 107% | 106% | 80.7% | 92.4% | 67.8% | 83.4% | 
